Results published in PubChem BioAssay (EPA / NIEHS).
Active and inactive are the calls of the source. Rule for the calls: active = hit-call score of the fitted dose curve at least 0.9, where 1 is the maximum; inactive = score below 0.9.

assay: ATG_AP_1_CIS: Attagene CIS-FACTORIAL HepG2 Assay for human Activator Protein 1 (AP-1) (AID 2282931); details: HepG2 Attagene cis-factorial AP-1 reporter mRNA; actives raise or lower the signal
Procedure, shortened: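 After 24 h incubation with test chemical, RNA from transfected HepG2 cells was reverse-transcribed, amplified, fluorescently labelled and digested before capillary electrophoresis. Reporters were driven by cis-regulatory promoters; activity fitted bidirectionally versus DMSO.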

Compound | outcome | AC50
CCCSP(=S)(OCC)Oc1ccc(SC)cc1 (stereo not given) | inactive | –
COCC(=O)N(c1c(C)cccc1C)[C@H](C)C(=O)OC | inactive | –
Cc1cc(C)cc(C)c1 | inactive | –
CCOP(=S)(OCC)SCSc1cc(Cl)ccc1Cl | inactive | –
C=CC(=O)[O][Sn]([CH2]CCC)([CH2]CCC)[CH2]CCC | – | 0.128 µM (active)
N#CS | inactive | –
Cc1cccc(OP(=O)(Oc2cccc(C)c2)Oc2cccc(C)c2)c1 | inactive | –
C1CN2CCN1CC2 | inactive | –
COc1ccc([N+](=O)[O-])cc1O | inactive | –
CCC[N+](CCC)(CCC)CCC | inactive | –
O=c1nc(O)n(Cl)c(=O)n1Cl | inactive | –
O=NN1CCOCC1 | inactive | –
O=C(O)CC(O)(CC(=O)O)C(=O)O | inactive | –
CCOP(=S)(OCC)SCS(=O)(=O)C(C)(C)C | inactive | –
CC(c1ccc(O)cc1)c1ccc(O)cc1 | inactive | –
COc1nn(C(=O)NS(=O)(=O)c2ccccc2OC(F)(F)F)c(=O)n1C | inactive | –
CC(C)[N+](=O)[O-] | inactive | –
CC1(C)[C@H](C(=O)O[C@H](C#N)c2cccc(Oc3ccccc3)c2)[C@@H]1/C=C(\Cl)C(F)(F)F | inactive | –
C=C(C)[C@@H]1CC=C(C=O)CC1 | – | 100 µM (active)

Compound | outcome | AC50
CC1CC(=O)O1 (stereo not given) | inactive | –
Brc1ccc(Br)cc1 | inactive | –
CC(C)O.CC(C)O.OCCN(CCO)CCO.OCCN(CCO)CCO.[Ti] | inactive | –
CCCCCCCCCCCCCl | inactive | –
CCOc1cc(C=O)ccc1O | inactive | –
O=S(=O)(C(Cl)(Cl)Cl)C(Cl)(Cl)Cl | – | 2.78 µM (active)
CC(C)(C)c1ccccc1O | – | 75.5 µM (active)
O=C(N[C@H]1CN2CCC1CC2)c1ccc2c(c1)OCCO2 | inactive | –
O=C(Cc1ccccc1)OCCc1ccccc1 | inactive | –
OCCN(CCO)CCO | inactive | –
OC[C@@H](O)[C@H]1O[C@@H]2O[C@H](C(Cl)(Cl)Cl)O[C@@H]2[C@H]1O | inactive | –
C[N+](C)(C)Cc1ccccc1 | inactive | –
OC(Cc1ccccc1Cl)(Cn1[nH]cnc1=S)C1(Cl)CC1 (stereo not given) | – | 53 µM (active)
CCCCS(=O)(=O)Cl | inactive | –
CC1(C)[C@H](/C=C2\CCSC2=O)[C@@H]1C(=O)OCc1coc(Cc2ccccc2)c1 | – | 144 µM (active)
C=CC(F)(C(F)(F)F)C(F)(F)C(F)(F)F (stereo not given) | inactive | –
O=C(CBr)c1ccc(O)cc1 | inactive | –
C#CCOC(=O)/C=C(C)/C=C/CC(C)CCCC(C)C (stereo not given) | – | 55.3 µM (active)
CC(C)(C1CCC(O)CC1)C1CCC(O)CC1 (stereo not given) | inactive | –

assay: ATG_AP_2_CIS: Attagene CIS-FACTORIAL HepG2 Assay for human Activator Protein 2 (AP-2) (AID 2282932); details: HepG2 AP-2 cis-reporter, Attagene transcription factor profiling; actives raise or lower the signal
Procedure, shortened: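 HepG2 cells transiently transfected with cis-element reporter units and exposed for 24 h. Reporter mRNA measured by RT-PCR, FAM labelling, HpaI digestion and capillary electrophoresis. Changes in either direction fitted relative to DMSO.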

Compound | outcome
Cc1cc(C)cc(C)c1 | inactive
O=c1nc(O)n(Cl)c(=O)n1Cl | inactive
CC1(C)[C@H](C(=O)O[C@H](C#N)c2cccc(Oc3ccccc3)c2)[C@@H]1/C=C(\Cl)C(F)(F)F | inactive
CC(C)O.CC(C)O.OCCN(CCO)CCO.OCCN(CCO)CCO.[Ti] | inactive
CCOc1cc(C=O)ccc1O | inactive
CC(C)(C)c1ccccc1O | inactive
OCCN(CCO)CCO | inactive
Oc1c(Cl)cc(Cl)cc1Cl | inactive

assay: ATG_BRE_CIS: Attagene CIS-FACTORIAL HepG2 Assay for human Bone Morphogenetic Protein (BMP) Response Element (BRE) (AID 2282933); details: HepG2 BMP response element reporter, Attagene transcription factor profiling; actives raise or lower the signal
Procedure, shortened: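 Transient MRTU transfection of human HepG2 liver cells; 24 h compound treatment; total RNA isolated, reverse-transcribed, PCR-amplified, 6-FAM labelled, HpaI-cut, capillary electrophoresis. DMSO = negative control/baseline, bidirectional fit.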

Compound | outcome | AC50
CCCSP(=S)(OCC)Oc1ccc(SC)cc1 (stereo not given) | inactive | –
COCC(=O)N(c1c(C)cccc1C)[C@H](C)C(=O)OC | inactive | –
Cc1cc(C)cc(C)c1 | inactive | –
CCOP(=S)(OCC)SCSc1cc(Cl)ccc1Cl | inactive | –
C=CC(=O)[O][Sn]([CH2]CCC)([CH2]CCC)[CH2]CCC | – | 0.217 µM (active)
N#CS | inactive | –
Cc1cccc(OP(=O)(Oc2cccc(C)c2)Oc2cccc(C)c2)c1 | inactive | –
C1CN2CCN1CC2 | inactive | –
COc1ccc([N+](=O)[O-])cc1O | inactive | –
CCC[N+](CCC)(CCC)CCC | inactive | –
O=c1nc(O)n(Cl)c(=O)n1Cl | inactive | –
O=NN1CCOCC1 | inactive | –
O=C(O)CC(O)(CC(=O)O)C(=O)O | inactive | –
CCOP(=S)(OCC)SCS(=O)(=O)C(C)(C)C | inactive | –
CC(c1ccc(O)cc1)c1ccc(O)cc1 | inactive | –
COc1nn(C(=O)NS(=O)(=O)c2ccccc2OC(F)(F)F)c(=O)n1C | inactive | –
CC(C)[N+](=O)[O-] | inactive | –
CC1(C)[C@H](C(=O)O[C@H](C#N)c2cccc(Oc3ccccc3)c2)[C@@H]1/C=C(\Cl)C(F)(F)F | inactive | –
C=C(C)[C@@H]1CC=C(C=O)CC1 | inactive | –
CC1CC(=O)O1 (stereo not given) | inactive | –

Compound | outcome | AC50
Brc1ccc(Br)cc1 | inactive | –
CC(C)O.CC(C)O.OCCN(CCO)CCO.OCCN(CCO)CCO.[Ti] | – | 6.97 µM (active)
CCCCCCCCCCCCCl | inactive | –
CCOc1cc(C=O)ccc1O | inactive | –
O=S(=O)(C(Cl)(Cl)Cl)C(Cl)(Cl)Cl | – | 18.7 µM (active)
CC(C)(C)c1ccccc1O | inactive | –
O=C(N[C@H]1CN2CCC1CC2)c1ccc2c(c1)OCCO2 | inactive | –
O=C(Cc1ccccc1)OCCc1ccccc1 | inactive | –
OCCN(CCO)CCO | inactive | –
OC[C@@H](O)[C@H]1O[C@@H]2O[C@H](C(Cl)(Cl)Cl)O[C@@H]2[C@H]1O | inactive | –
Oc1c(Cl)cc(Cl)cc1Cl | inactive | –
C[N+](C)(C)Cc1ccccc1 | inactive | –
OC(Cc1ccccc1Cl)(Cn1[nH]cnc1=S)C1(Cl)CC1 (stereo not given) | inactive | –
CCCCS(=O)(=O)Cl | inactive | –
CC1(C)[C@H](/C=C2\CCSC2=O)[C@@H]1C(=O)OCc1coc(Cc2ccccc2)c1 | inactive | –
C=CC(F)(C(F)(F)F)C(F)(F)C(F)(F)F (stereo not given) | inactive | –
O=C(CBr)c1ccc(O)cc1 | inactive | –
C#CCOC(=O)/C=C(C)/C=C/CC(C)CCCC(C)C (stereo not given) | inactive | –
CC(C)(C1CCC(O)CC1)C1CCC(O)CC1 (stereo not given) | inactive | –
